Source: PubChem
The list is not random: actives were taken first. Their share in the collection is about 3.8%.
Shn3 inh set2 = reduces Shn3 3'UTR luciferase signal in osteoblasts; Clone20 osteoblast Shn3 3'UTR firefly luciferase, 24 h; inhibition, % at 12.5 µM; hit rate 0.52% among 360,000;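 active = mean inhibition of at least 75% with every replicate also reaching 75%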;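 note: 0% = median of neutral control wells and 100% = pilot-screen positive control compound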
697 NFkB inh = inhibitors of the PMA/ionomycin-induced NF-kB reporter in 697 B cells | 697 B-cell NF-kB luciferase reporter, 16 h | inhibition, % at 4 µM | hit rate 0.33% among 330,000; in the data active = inhibition above about 35%
Mdm2 MdmX PPI = human Mdm2/MdmX binding inhibition. SaOS-2 split-luciferase Mdm2/MdmX complementation, luminescence. inhibition, % at 8 µM. hit rate 3% among 330,000;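 active = inhibition of at least 50% at 8 µM in the primary screen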
Target sequence (O15151 whole entry, looked up): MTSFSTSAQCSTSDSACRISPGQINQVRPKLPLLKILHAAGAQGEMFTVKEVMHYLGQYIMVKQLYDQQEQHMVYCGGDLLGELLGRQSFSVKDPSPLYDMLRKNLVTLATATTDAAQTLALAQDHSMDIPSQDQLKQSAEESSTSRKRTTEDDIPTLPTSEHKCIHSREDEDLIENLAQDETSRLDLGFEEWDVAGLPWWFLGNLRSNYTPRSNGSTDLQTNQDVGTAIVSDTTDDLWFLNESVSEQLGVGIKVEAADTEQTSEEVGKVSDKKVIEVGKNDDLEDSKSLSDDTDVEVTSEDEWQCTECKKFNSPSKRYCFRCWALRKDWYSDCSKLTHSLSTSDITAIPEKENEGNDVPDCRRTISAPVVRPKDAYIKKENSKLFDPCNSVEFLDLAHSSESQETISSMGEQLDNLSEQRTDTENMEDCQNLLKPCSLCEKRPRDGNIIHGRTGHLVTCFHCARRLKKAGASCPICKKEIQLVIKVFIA
Target sequence (Q00987 whole entry, looked up): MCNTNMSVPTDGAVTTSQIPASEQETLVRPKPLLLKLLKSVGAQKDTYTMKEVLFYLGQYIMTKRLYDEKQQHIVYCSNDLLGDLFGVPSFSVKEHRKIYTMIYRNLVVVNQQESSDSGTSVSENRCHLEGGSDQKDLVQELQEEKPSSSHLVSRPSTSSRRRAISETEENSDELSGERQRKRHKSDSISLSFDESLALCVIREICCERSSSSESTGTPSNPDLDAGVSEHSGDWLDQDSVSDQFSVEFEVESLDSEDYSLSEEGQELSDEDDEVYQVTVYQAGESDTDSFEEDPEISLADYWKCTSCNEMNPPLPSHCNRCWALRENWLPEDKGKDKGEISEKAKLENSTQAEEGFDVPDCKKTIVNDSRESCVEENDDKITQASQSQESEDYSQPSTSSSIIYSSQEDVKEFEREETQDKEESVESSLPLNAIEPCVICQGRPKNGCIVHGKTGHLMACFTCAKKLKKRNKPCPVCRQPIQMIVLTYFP
Jurkat NFkB inh = lowers PMA/ionomycin-induced NF-kB signal in Jurkat cells. PMA/ionomycin-induced NF-kB luciferase reporter, luminescence. inhibition, % at 4 µM. hit rate 0.53% among 330,000. AID 435003; in the data active = inhibition above about 50%
Gli-Sufu block = Gli-Sufu pathway antagonism; hit rate 0.74% among 340,000; Sufu-KO-LIGHT fibroblasts, Gli luciferase reporter luminescence; AID 588413; inhibition, % at 5 µM;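 active = inhibition above about 55%, limit read from the data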;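 note: 0% = DMSO-treated cells and 100% = wells with medium but no cells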
Mdm2-MdmX conf = confirmation of human Mdm2/MdmX interaction inhibitors; shares compounds with Mdm2 MdmX PPI; Mdm2-MdmX binding, luminescent assay; inhibition, % at 8 µM; hit rate 55% among 10,000; AID 489028; in the data active = inhibition above about 40%
Full FLuc ctr = full-length luciferase inhibition in Mdm2/MdmX counter-screen; shares compounds with Mdm2 MdmX PPI; SaOS-2 full-length luciferase counterscreen, luminescence; inhibition, % at 8 µM; hit rate 77% among 6,200; AID 504607;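 active = mean inhibition at 8 µM reaching about 37%, which flags the compound as non-specific, limit read from the data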;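 note: p53-null SaOS-2 cells with luciferase driven by a doxycycline-inducible promoter; compound on cells about two nights before reading with doxycycline added after day one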
The depositor's hits bear a star; ? = inconclusive; / = not tested or not shown.

SMILES	Shn3 inh set2	697 NFkB inh	Mdm2 MdmX PPI	Jurkat NFkB inh	Gli-Sufu block	Mdm2-MdmX conf	Full FLuc ctr
COc1ccc(NC(=O)CN(C)C(=O)/C=C/c2ccc(OCc3ccccc3)cc2)cc1	38.2	0.6	52.2*	23.2	4.6	22.1	/
Cc1ccc(C(=O)c2cnc3cc4c(cc3c2S(=O)(=O)c2ccccc2)OCCO4)cc1	-26.7	-107.7	61.4*	-32.6	-17.2	41.5*	51.7*
O=C(CCNC(=O)c1ccccc1)NNC(=O)COc1ccccc1Cl	-15.2	-0.1	-13.4	-16.2	-4.0	/	/
CCN(CC)S(=O)(=O)c1ccc(S(=O)(=O)N2CCC(C(=O)NC3CCN(Cc4ccccc4)CC3)CC2)cc1	24.1	-1.2	69.9*	4.9	27.3	12.1	/
Cc1cccc(N2CCN(C(=O)c3cc(S(=O)(=O)N4CCOCC4)cn3C)CC2)c1C	6.1	0.7	27.8	-4.8	-8.7	/	/
Cc1cccc([C@@H]2[C@@H]3C(=O)N(Cc4ccccc4)C(=O)[C@@H]3[C@]3(Cc4ccc(Cl)cc4)C(=O)N(c4ccc(Br)cc4)C(=O)N23)c1	2.1	9.5	90.4*	-0.1	-2.2	99.5*	49.4*
CCCC[C@H](CN[C@@H](CNC)[C@H](C)CC)NCCC12CCC(CC1)C2	?	0.8	98.5*	38.5	29.4	98.0*	50.4*
C/C(=N\NC(=O)c1c(C)nc2ccccn12)c1ccc(O)cc1O	81.5	-10.9	73.6*	28.7	16.1	78.5*	33.7
C[C@@H]1C2CC(C/C2=N\NC(=O)c2ccncc2)C1(C)C (some centres undefined)	7.0	-13.7	20.3	-7.0	-13.4	/	/
Cc1ccc(Cn2c(C(CO)Nc3nc(-c4ccc(Cl)c([N+](=O)[O-])c4)cs3)nc3ccccc32)cc1 (centres undefined)	-14.0	9.2	64.5*	-0.9	-0.2	15.6	/
Oc1ccc(/C=N/Nc2cc(N3CCOCC3)nc(N3CCOCC3)n2)cc1O	75.6	-26.7	-25.9	-8.4	23.2	/	/
Cc1cc(=O)oc2cc(OCC(=O)N/N=C/c3ccccc3O)ccc12	2.9	11.7	9.4	2.0	26.6	/	/
Cc1cc(C)n2nc(C(=O)OCC(=O)Nc3cc(S(=O)(=O)N4CCOCC4)ccc3Cl)nc2n1	0.9	/	/	/	-3.4	/	/
COC(=O)c1ccc(CN(c2ccc(C(=O)O)c(O)c2)S(=O)(=O)c2ccc(Cl)c([N+](=O)[O-])c2)cc1	9.6	/	/	/	8.7	/	/
CCN(CC)S(=O)(=O)c1ccc(NC(=O)Nc2cccc(C(F)(F)F)c2)cc1	95.6*	-35.0	93.5*	8.1	14.1	87.2*	35.2
CN(C)CCCN(C(=O)c1ccc(S(=O)(=O)N2CCc3ccccc3C2)cc1)c1nc2ccc(F)cc2s1	-2.9	-57.0	97.4*	16.0	-2.8	25.6	/
O=C(NCCc1ccc(F)cc1)C(=O)NCC1CCCN1S(=O)(=O)c1cccs1 (centres undefined)	6.7	-7.5	36.5	37.5	2.3	/	/
O=C1NCCc2c1[nH]c1c(Cl)ccc(Cl)c21	2.9	-23.8	76.7*	-4.9	-3.0	62.8*	48.3*
COc1ccc(NC(=O)CN(C)C(=O)CNC(=O)c2ccc3c(c2)OCO3)cc1	-0.9	-5.7	23.5	-12.5	-4.6	/	/
O=C(CCl)N1CCN(C(=O)C2COc3ccccc3O2)CC1 (centres undefined)	-14.3	26.8	66.6*	9.6	-13.3	29.6	/
CC(C)c1ccc(/C=C2\SC(=O)N(CC(=O)NC3C=CS(=O)(=O)C3)C2=O)cc1 (centres undefined)	34.1	-161.3	76.6*	13.6	12.3	40.4*	40.4*
CC1(C)Cc2c(sc3ncnc(NNC(=S)NCc4ccccc4)c23)CO1	-6.8	26.8	54.2*	45.0	6.5	63.5*	84.4*
Cc1cc(Br)ccc1NC(=O)c1sc2ncnc(N3CCN(c4ccccn4)CC3)c2c1C	11.8	-26.9	58.7*	33.0	38.2	49.0*	58.9*
CC(=O)N/C(=C\c1ccccc1)C(=O)OCC(=O)Nc1ccc(C)c(S(=O)(=O)N(C)C)c1	0.3	14.7	27.8	-3.1	3.2	/	/
CCOc1ccc(Nc2ccnc3cc(Cl)ccc23)cc1	-22.2	30.1	22.9	3.4	16.3	/	/
SMILES	Shn3 inh set2	697 NFkB inh	Mdm2 MdmX PPI	Jurkat NFkB inh	Gli-Sufu block	Mdm2-MdmX conf	Full FLuc ctr
O=C(C=C(C(=O)c1ccccc1)c1ccccc1)c1ccccc1	21.1	/	/	/	0.8	/	/
O=C(NCc1ccc(F)cc1)c1ccccc1OCc1ccccc1	19.0	-29.7	-18.9	-3.0	9.0	/	/
COc1cccc(-n2c(SCC(=O)N3CCc4ccccc43)nnc2-c2c[nH]c3ccccc23)c1	41.3	2.0	74.9*	-5.2	5.1	48.9*	82.7*
N#Cc1cccc(-c2csc(C(O)c3ccco3)n2)c1 (centres undefined)	-1.2	/	/	/	/	/	/
O=c1oc2ccccc2cc1-c1cn2ccccc2n1	?	-143.6	76.1*	-17.0	-14.7	62.1*	72.0*
CCn1c(O)c(N=NC(=O)c2cccnc2)c2cc(Br)ccc21	1.3	8.4	35.9	7.4	4.2	/	/
CC(=O)c1ccc(-n2c(C)c(C(C)=O)c3cc(O)ccc32)cc1	34.1	12.0	62.3*	20.8	-14.3	64.7*	47.6*
CC(NC(=O)C1CCN(C(=O)c2ccc(F)cc2)CC1)c1ccc(-n2ccnc2)cc1 (centres undefined)	-32.6	-0.1	-14.5	-18.0	-4.3	/	/
COc1ccc(C(=O)NC(=S)NNC(=O)c2cnccn2)cc1	75.4	7.7	64.2*	16.7	5.6	56.8*	40.6*
CCn1cc(/C=C2\SC(=O)N(CC(=O)Nc3ccc4c(c3)OCO4)C2=O)c2ccccc21	-2.1	17.2	67.9*	14.3	-10.9	46.9*	90.7*
CCCCC1CCC(C(=O)N(CCCC)c2c(N)n(CCCC)c(=O)[nH]c2=O)CC1 (centres undefined)	69.4	-14.7	98.9*	12.4	0.3	27.8	/
CCOc1ccccc1C(=O)NCC(=O)NNC(=O)c1csc(N2CCOCC2)n1	-13.1	/	/	/	/	/	/
CCN1CCN(CCNC(=O)c2ccc3c(c2)N(Cc2ccc(F)cc2)C(=O)/C(=C/c2ccccc2)S3)CC1	77.2	-19.6	95.7*	-17.4	0.2	74.2*	22.7
O=C(NCCO)c1cc2ccccc2cc1O	-20.9	12.0	8.9	14.3	-1.5	/	/
c1cncc(CNCc2ccco2)c1	16.8	/	/	/	-3.9	/	/
CCCC(=O)NC(c1ccccc1OC)c1ccc2cccnc2c1O (centres undefined)	87.8*	-10.0	77.1*	45.8	/	81.7*	49.8*
Cc1cc2c(cc1S(=O)(=O)NCc1ccccc1)OCC(=O)N2	-6.1	-6.8	10.8	1.6	-3.6	/	/
CCOc1ccc2nc(Cl)c(/C=C/C(=O)c3ccco3)cc2c1	-38.3	-12.5	53.2*	5.7	-9.1	7.0	/
CCOC(=O)c1ccc(N2C(=O)C(C)=C(C)C2=O)cc1	7.8	-54.7	62.4*	-32.8	-60.9	7.7	/
CC1CCCCC1NC(=O)Cn1cc([N+](=O)[O-])ccc1=O (centres undefined)	-1.9	9.0	-6.8	-9.2	-3.4	/	/
Cc1ccc(S(=O)(=O)c2ccc([N+](=O)[O-])cn2)cc1	94.7*	-55.0	95.7*	39.4	5.9	88.4*	51.8*
Cc1ccccc1C1C(C#N)=C2NC(=O)c3c(sc4c3CCCCC4)N2C2=C1C(=O)CC(C)(C)C2 (centres undefined)	/	-35.5	81.7*	-4.3	/	63.4*	37.9*
O=C(NN=C(c1ccccc1)c1ccccn1)c1ccccc1	83.9*	-30.4	91.2*	44.7	54.5	58.0*	27.4
